# Measurements from PubChem BioAssay (NCI).
# This is part of a sample that, as a whole, favours compounds with a hit. Of some 83,000 tested, about 20% had one in any assay.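 96-well plates, one dose, 48 hours. Percent growth reported; active if below 10.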 A number with no mark means an inactive call. Calls of active or inactive are those of the source.
# Experiments:
# Experiment in all cases: NCI-60 one-dose screen, 48 h (100 = growth as untreated, 0 = no growth, -100 = all killed)
# Conditions in all cases: 10 µM unless noted
# DU-145 prostate = tested on: DU-145 prostate
# K-562 leukemia = tested on: K-562 leukemia
# MALME-3M melanoma = tested on: MALME-3M melanoma
# MDA-MB-231 breast = tested on: MDA-MB-231 breast
# RXF 393 renal = tested on: RXF 393 renal
# SF-268 CNS = tested on: SF-268 CNS
# SF-295 CNS = tested on: SF-295 CNS
# SF-539 CNS = tested on: SF-539 CNS
# UACC-257 melanoma = tested on: UACC-257 melanoma
# HCT-15 colon = tested on: HCT-15 colon
# HT29 colon = tested on: HT29 colon
# SNB-19 CNS = tested on: SNB-19 CNS
# U251 CNS = tested on: U251 CNS
# PC-3 prostate = tested on: PC-3 prostate
# SK-MEL-5 melanoma = tested on: SK-MEL-5 melanoma
# UACC-62 melanoma = tested on: UACC-62 melanoma
# LOX IMVI melanoma = tested on: LOX IMVI melanoma
# SK-MEL-28 melanoma = tested on: SK-MEL-28 melanoma
# SNB-75 CNS = tested on: SNB-75 CNS
# M14 melanoma = tested on: M14 melanoma
SMILES,growth (DU-145 prostate),growth (K-562 leukemia),growth (MALME-3M melanoma),growth (MDA-MB-231 breast),growth (RXF 393 renal),growth (SF-268 CNS),growth (SF-295 CNS),growth (SF-539 CNS),growth (UACC-257 melanoma),growth (HCT-15 colon),growth (HT29 colon),growth (SNB-19 CNS) [%],growth (U251 CNS),growth (PC-3 prostate),growth (SK-MEL-5 melanoma),growth (UACC-62 melanoma),growth (LOX IMVI melanoma),growth (SK-MEL-28 melanoma),growth (SNB-75 CNS),growth (M14 melanoma)
COC(c1ccccc1)C(Br)C(=O)c1ccccc1 (stereo not drawn),116%,93.8%,87.8%,92.9%,89.4%,108%,93.3%,99.5%,87.2%,90.7%,106%,96.3,95.1%,91.3%,94.1%,84.9%,97.8%,102%,–,–
COc1ccc(/C=N/c2cc(C(C)(C)C)nn2-c2ccccc2)cc1,113%,92.2%,121%,99.7%,126%,101%,96.6%,92.5%,96.8%,86.8%,99.9%,94.6,97.9%,–,98%,86.7%,99.8%,111%,114%,–
NCCCOc1cc(Cl)ccc1NC(=O)c1cc2ccccc2cc1OCCCN,-90% (active),0.57% (active),-4.21% (active),-65% (active),-5.16% (active),-73.6% (active),-62% (active),-88.8% (active),–,4.32% (active),-91.3% (active),34,-93.2% (active),-76.3% (active),-86.4% (active),26.4%,-81.3% (active),-96.5% (active),-90.9% (active),-88.5% (active)
CC1(C)CC(=O)C2=C(C1)Oc1nc(N)c(C#N)c(N)c1C2c1ccc(F)cc1 (stereo not drawn),95.7%,85.9%,117%,88.7%,-1.27% (active),117%,110%,86.9%,94.8%,123%,99.6%,113,107%,113%,91.6%,85.6%,96.6%,110%,101%,–
CC(C)(C)c1cc(C[P+](c2ccc(Cl)cc2)(c2ccc(Cl)cc2)c2ccc(Cl)cc2)cc(C(C)(C)C)c1O,108%,32.4%,37.4%,102%,68%,99.1%,91.9%,105%,–,99.1%,56.9%,98,85.4%,70%,85.8%,81.6%,92.6%,88%,87.2%,106%
O=C(N/N=C/c1coc2ccccc2c1=O)c1cc2oc(-c3ccccc3)cc2[nH]1,93.8%,82.6%,-5.98% (active),96.8%,82%,96.2%,103%,89.8%,118%,100%,107%,92.9,97.9%,72.1%,84%,94.6%,98.4%,91.9%,83.8%,–
CC(=O)c1cc(Nc2cc(C)nc(N)n2)cc(C(C)=O)c1,91.3%,81.3%,45.3%,106%,108%,99.8%,114%,91.2%,103%,111%,111%,102,101%,107%,100%,93.7%,99.8%,111%,90.3%,–
COc1cc(N)c2nccc(C)c2c1OC,100%,92.1%,95.8%,91.2%,-4.59% (active),114%,116%,82%,92.5%,115%,111%,109,99.4%,108%,101%,93.7%,96.2%,115%,–,–
Cc1ccc([C@@H]2C[C@H](O)Cc3ccccc3N2)s1,111%,101%,104%,102%,126%,106%,107%,97.4%,100%,94.1%,117%,120,99.6%,92%,105%,117%,101%,116%,98.4%,–
COc1ccc(Nc2c3ccccc3nc3ccccc23)cc1,21.5%,12.4%,42.3%,55.3%,28.1%,35.9%,15.9%,23.3%,–,25.2%,8.49% (active),53.2,16.1%,32.6%,24.8%,47.6%,21.3%,49.7%,16.2%,48%
Cc1ccnc2c(NC(C)CCCN)cc(O)c(O)c12 (stereo not drawn),80.3%,80.3%,123%,75.2%,96.2%,108%,104%,79.8%,97.2%,121%,60%,102,–,91.6%,95.9%,105%,60.7%,115%,105%,–
COCC(=O)NNc1[nH]c(-c2ccc(OC)cc2)cc1C#N,111%,96.9%,112%,102%,114%,119%,96%,96.2%,109%,107%,110%,114,–,97%,117%,99.4%,110%,120%,120%,–
CNc1nc2ncn(C)c2c(=O)[nH]1,106%,65.5%,98.8%,90.9%,106%,95.5%,101%,96.2%,–,74%,98%,113,97.3%,100%,101%,78.3%,71.6%,103%,81.3%,112%
CCCC(C)c1cc(Cc2cc(Cl)cc(Cl)c2O)c(O)c(Cc2cc(Cl)cc(Cl)c2O)c1 (stereo not drawn),26.8%,7.77% (active),-22.2% (active),-13.4% (active),-10% (active),16.3%,-38.6% (active),-3.24% (active),-3.64% (active),6.15% (active),14.4%,24.2,7.55% (active),3.76% (active),-58.5% (active),-5.72% (active),5.31% (active),8.03% (active),12.2%,–
O=C(Nc1ccc(-n2cc(-c3ccncc3)c(-c3ccc(Cl)c(O)c3)n2)cc1)Nc1cc(C(F)(F)F)cc(C(F)(F)F)c1,36.4%,17.6%,12%,21.5%,-11.2% (active),25.9%,-5.6% (active),30.3%,8.73% (active),15.6%,0.312% (active),27.1,15.8%,4.61% (active),-24.4% (active),5.53% (active),19.8%,16.1%,-0.49% (active),–
COc1ccc(C2C3(C#N)C(N)=NC(=C(C#N)C#N)C23C#N)cc1OC (stereo not drawn),102%,97.1%,112%,93.2%,96.8%,121%,108%,94.2%,102%,114%,116%,106,–,111%,105%,99.8%,98.7%,115%,107%,–
